Reference: PubChem BioAssay (NCATS)
Records with an inconclusive call do not appear. Values without a mark were called inactive. Calls of active or inactive are those of the source. Calls follow the shape of the dose curve; as a rule, active = well fitted activation curve with a large enough effect; inconclusive = small, poorly fitted or top-dose-only effect; inactive = no such curve, though single readings can be large or run the other way.

Experiment: Validation screen for small molecules that induce genotoxicity in human embryonic kidney (HEK293T) cells expressing luciferase-tagged ELG1 (AID 493106); as to activity change, positive = ELG1 induction: 0% is about no effect
Conditions: luminescence; series mostly up to 46.1 µM; activity change, positive = ELG1 induction: at the top concentration
How it was run: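 HEK293T cells expressing luciferase-tagged ELG1, 2,000 cells/well, exposed to compound 16 hr at 37 °C, 5% CO2. Luciferase read after ONE-Glo, 30 min at room temperature; increased signal indicates genetic stress.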
Potency is read from the fitted curve at half-maximal effect.

Row | Structure (SMILES) | activity change, positive = ELG1 induction | Potency
1 | CCCn1c(C)c(C(=O)c2ccc3ccccc3c2)c2ccccc21 | 0.903% | –
2 | C[C@]12Cc3cn4c(nc3C=C1CCC1C2CC[C@@]2(C)[C@H]1CC[C@@]2(O)C#N)nc1ccccc14 (stereo partly drawn) | -25.2% | –
3 | CCCN1CC[C@@H]2c3cc(O)ccc3CC[C@@H]21 | -2.41% | –
4 | CC1(C(=O)O)C2CCC(O2)C1(C)C(=O)O (stereo not drawn) | – | 3.66 µM (active)
5 | NC(=O)c1ccc(OCC(O)CN2CC=C(c3ccc(F)cc3)CC2)cc1 (stereo not drawn) | -11.1% | –
6 | O=[N+]([O-])c1cc(O)c(O)c([N+](=O)[O-])c1 | -8.37% | –
7 | OC1CCCCC1N1CCC(c2ccccc2)CC1 (stereo not drawn) | -7.61% | –
8 | CC(N)[C@H](O)c1ccc(O)c(O)c1 (stereo partly drawn) | -0.662% | –
9 | OCc1cnc[nH]1 | -2.71% | –
10 | NCCc1ccc(S(=O)(=O)F)cc1 | 1.96% | –
11 | COc1ccc(CNC(=O)/C=C/c2ccc3[nH]cc(CCN(C)C)c3c2)cc1 | -0.301% | –
12 | CCCCCCC(C)(C)c1ccc([C@@H]2C[C@H](O)CC[C@H]2CCCO)c(O)c1 | -15.9% | –
13 | NC(CCCCCP(=O)(O)O)C(=O)O (stereo not drawn) | -6.98% | –
14 | c1ccc2c(c1)[I+]c1ccccc1-2 | -19.6% | –
15 | Nc1ccc(CCN2CCN(c3cccc(C(F)(F)F)c3)CC2)cc1 | -12.6% | –
16 | N[C@@H](CCl)C(=O)O | -8.85% | –
17 | Cc1o[nH]c(=O)c1CC(N)C(=O)O (stereo not drawn) | 2.92% | –
18 | C#CCN[C@H](C)Cc1ccccc1 | 0.15% | –
19 | O=C1C=CC(=O)C=C1 | -3.85% | –
20 | NC(=O)COc1c(F)cc(SCCNS(=O)(=O)c2ccccc2)cc1F | -10.7% | –
21 | NNC(N)=O | -5.12% | –
22 | Cc1c2ccncc2c(C)c2c1[nH]c1ccccc12 | -17.9% | –
23 | CC(=O)NBr | -1.08% | –
